{
  "source": "PubChem BioAssay (Tox21)",
  "note": "Several values for one entry are separate records, joined by “and”; a condition that tells them apart may be missing. Equal entries are not always repeated. Records with an inconclusive call do not appear. A call without a number means that no potency is given here. More than one record can exist for a structure, and the calls need not agree. Activity calls are given as the source filed them. How the calls were made is not given here. Potency means the concentration at half of the fitted maximal effect.",
  "data": [
    {"test": "qHTS assay to identify small molecule antagonists of the estrogen related receptor signaling pathway with the pleiotropic PPARgamma coactivator (PGC) from Tox21 10K library (AID 1224841); further: actives are mostly falling curves and most rising ones were filed inactive; nearly all actives have a fitted effect of over 50% in size", "details": "PGC/ERR reporter cell line, ONE-Glo luciferase, 18 h; series mostly up to 92.4 µM", "from_the_text": "U.S. Tox21 Program National Center for Advancing Translational Sciences [NCATS] NIH Chemical Genomics Center [NCGC] U.S. Environmental Protection Agency [EPA] National Institutes of Environmental Health Sciences [NIEHS] National Toxicology Program [NTP] U.S. Food and Drug Administration [FDA] Tox21 Assay Overview: Estrogen related receptors (ERRs), the first orphan nuclear receptors discovered, play an important role in the control of cellular energy metabolism. ERRs are required for high-energy production in response to the environmental challenges. The pleiotropic PPARgamma coactivator (PGC) is a major partner of ERR and a key regulator in energy homeostasis. Together they have been implicated in the etiology of metabolic disorders such as Type 2 diabetes and metabolic syndrome. ERR-alpha was also identified as an adverse marker for breast cancer progression; ERR-alpha-positive tumors have a poor prognosis. To screen and to identify environmental compounds that perturb the ERR and PGC/ERR signaling pathways could provide valuable information for potential therapeutic or preventive measures in the treatment of metabolic disease. For identifying PGC/ERR antagonists, PGC/ERR cell line (provided by NTP) has been used to screen Tox21 10K library.\nTox21 Assay Protocol Summary: The PGC/ERR cells were dispensed at 2,000 cells/5 ul/well in 1536-well white plates using a Multidrop dispenser. After the assay plates were incubated at a 37 C/5% CO2 incubator for 6 hours, 23 nL of compounds dissolved in DMSO, positive and negative controls or DMSO only was transferred to the assay plate by a pin tool. The plates were incubated at 37 C for 18 hours. 4 ul/well of One-Glo reagent was added into the assay plates using a Flying Reagent Dispenser. After 30-minute incubation at room temperature, the luminescence intensity in the plates was measured using a ViewLux plate reader.", "values": [
      {"smiles": "Nc1ccc(O)c([N+](=O)[O-])c1", "Potency": "inactive"},
      {"smiles": "Nc1c(N=Nc2ccc(-c3ccc(N=Nc4cc(S(=O)(=O)O)c5ccccc5c4N)cc3)cc2)cc(S(=O)(=O)O)c2ccccc12", "Potency": "21.7 µM (active)"},
      {"smiles": "COc1ccc2c(c1)c(CC(=O)O)c(C)n2C(=O)c1ccc(Cl)cc1", "Potency": "30.8 µM (active) and inactive"},
      {"smiles": "CN(C)CCOC(C)(c1ccccc1)c1ccccn1", "note": "(centres undefined)", "Potency": "inactive"},
      {"smiles": "CC(C)C(=O)Nc1ccc([N+](=O)[O-])c(C(F)(F)F)c1", "Potency": "28.1 µM (active) and 30.6 µM (active) and 21.1 µM (active)"},
      {"smiles": "CC(C)NCC(O)c1ccc(O)c(O)c1", "note": "(centres undefined)", "Potency": "inactive"},
      {"smiles": "O=CC(=O)c1ccccc1", "Potency": "inactive"},
      {"smiles": "CCOc1ccc(NC(C)=O)cc1", "Potency": "inactive"},
      {"smiles": "Cc1ncc([N+](=O)[O-])n1CCO", "Potency": "inactive"},
      {"smiles": "NS(=O)(=O)c1cc2c(cc1Cl)NCNS2(=O)=O", "Potency": "inactive"},
      {"smiles": "CS(=O)(=O)OCCCCOS(C)(=O)=O", "Potency": "30.7 µM (active) and inactive"},
      {"smiles": "Cc1cccc(C)c1", "Potency": "inactive"},
      {"smiles": "CCCCCCc1ccc(O)cc1O", "Potency": "inactive"},
      {"smiles": "O=C(Nc1ncc([N+](=O)[O-])s1)c1cccs1", "Potency": "inactive"},
      {"smiles": "COc1ccc(C(Cl)=C(c2ccc(OC)cc2)c2ccc(OC)cc2)cc1", "Potency": "27.2 µM (active) and 30.6 µM (active) and 23.7 µM (active)"},
      {"smiles": "CCN(CC)C(=O)c1cccc(C)c1", "Potency": "inactive"},
      {"smiles": "CN1CCc2cccc3c2[C@H]1Cc1ccc(O)c(O)c1-3", "Potency": "30.9 µM (active) and 20.4 µM (active) and 29.8 µM (active)"},
      {"smiles": "CCCCCCCCCCCCCCCC[N+](C)(C)Cc1ccccc1", "Potency": "31.6 µM (active) and 24.8 µM (active) and 10.6 µM (active)"},
      {"smiles": "CN(C)C(=O)Nc1ccc(Cl)c(Cl)c1", "Potency": "inactive"},
      {"smiles": "O=c1[nH]cnc2c1ncn2[C@H]1CC[C@@H](CO)O1", "Potency": "inactive"},
      {"smiles": "C1=CC2C3C=CC(C3)C2C1", "note": "(centres undefined)", "Potency": "60 µM (active)"},
      {"smiles": "CN(C)C(=S)SC(=S)N(C)C", "Potency": "1.25 µM (active) and 1.22 µM (active) and 2.37 µM (active)"},
      {"smiles": "CCCCNC(=O)NS(=O)(=O)c1ccc(C)cc1", "Potency": "inactive"},
      {"smiles": "Nc1c2c(nc3ccccc13)CCCC2", "Potency": "inactive"},
      {"smiles": "CN[C@H]1CC[C@@H](c2ccc(Cl)c(Cl)c2)c2ccccc21", "Potency": "inactive"},
      {"smiles": "CCCCC1(COC(=O)CCC(=O)O)C(=O)N(c2ccccc2)N(c2ccccc2)C1=O", "Potency": "inactive"},
      {"smiles": "Cc1ncc([N+](=O)[O-])n1C", "Potency": "inactive"},
      {"smiles": "O=S1(=O)OC(c2ccc(O)cc2)(c2ccc(O)cc2)c2ccccc21", "Potency": "54.5 µM (active) and 61.1 µM (active) and inactive"},
      {"smiles": "CC1(C)O[C@@H]2C[C@H]3[C@@H]4CCC5=CC(=O)C=C[C@]5(C)[C@@]4(F)[C@@H](O)C[C@]3(C)[C@]2(C(=O)CO)O1", "Potency": "inactive"}
    ]}
  ]
}
